# Records with an inconclusive call do not appear. Entries that show only a call come without a potency. Unmarked numbers belong to inactive results. Active and inactive are the calls of the source. The call rests on the fitted dose curve; in most records, active means well fitted curve in the direction sought with a large enough effect; inconclusive means small, poorly fitted or top-dose-only effect, or another doubt; inactive means no such curve, though single readings can be large; an effect the other way counts as inactive or inconclusive. Square brackets hold non-standard residues; d marks the D form. Peptide text beside a SMILES is read from it. ξ: configuration not given here. ξLac(3-iPr) = CC(C)CC(O)C(=O)O; NMeV = CN[CH](C(=O)O)C(C)C; βAla = NCCC(=O)O
# Legend:
# [1] = target: Cellular tumor antigen p53 (Homo sapiens) (UniProt P04637); experiment: Primary qHTS for small molecule compounds that upregulate eGFP-tagged delta133p53alpha (in N-terminal) cells. (AID 2060322); details: NCI-H358 eGFP-delta133p53alpha fluorescence, 24 h; activation: active compounds read high; further: nearly all actives have a fitted effect of over 75% in size; further: potency means the concentration at half of the fitted maximal effect; on activation: series mostly up to about 56 µM
# Procedure, shortened: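 NCI-H358 cells pre-induced 24 h with 10 ng/ml doxycycline to express N-terminal eGFP-delta133p53alpha, then dosed 24 h at 37C without doxycycline; fixed, Hoechst-stained, GFP intensity by laser scanning cytometry, normalized to DMSO (0%) and 57.5 uM 5-azacytidine (100%).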
# [2] = target: Aldehyde dehydrogenase, mitochondrial (Homo sapiens) (UniProt P05091); experiment: qHTS for Inhibitors of the Aldehyde Dehydrogenase Family (ALDH2) Primary screen (AID 2061308); further: nearly all actives have a fitted effect of over 55% in size
# [3] = target: Retinaldehyde dehydrogenase 3 (Homo sapiens) (UniProt P47895); experiment: qHTS for Inhibitors of the Aldehyde Dehydrogenase Family (ALDH1A3) Primary screen (AID 2061315)
# Chain of Cellular tumor antigen p53 (Homo sapiens) (P04637 whole entry, looked up): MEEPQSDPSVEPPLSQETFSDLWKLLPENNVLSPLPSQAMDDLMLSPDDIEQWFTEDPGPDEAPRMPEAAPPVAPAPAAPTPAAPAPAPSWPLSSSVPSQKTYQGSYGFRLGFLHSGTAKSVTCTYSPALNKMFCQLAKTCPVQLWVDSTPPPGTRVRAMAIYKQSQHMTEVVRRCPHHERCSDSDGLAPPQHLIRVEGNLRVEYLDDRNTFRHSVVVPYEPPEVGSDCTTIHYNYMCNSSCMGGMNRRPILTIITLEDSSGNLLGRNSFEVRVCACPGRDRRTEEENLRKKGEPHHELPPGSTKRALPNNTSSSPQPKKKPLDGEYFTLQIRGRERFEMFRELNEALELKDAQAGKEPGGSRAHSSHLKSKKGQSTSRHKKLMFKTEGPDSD
SMILES,activation [1],Potency [2],Potency [3],Potency [1],"activity change, negative = inhibition [2]","activity change, negative = inhibition [3]"
CC1CCCCCCCc2cc(O)cc(O)c2C(=O)O1 (stereo unspecified),-3.57%,inactive,inactive,–,–,–
CC(C)CC1OC(=O)C2CCCN2C(=O)CCNC(=O)C(Cc2ccccc2)NC(=O)C(C(C)C)N(C)C(=O)C(C(C)C)N(C)C1=O (stereo unspecified) (cyclo([ξLac(3-iPr)][NMeV][NMeV]F[βAla]P); configuration not given here),-23.7%,inactive,inactive,–,–,–
C=C1C(OC(C)=O)CCC2(C)CCC(C(C)(C)O)CC12 (stereo unspecified),-3.05%,inactive,inactive,–,–,–
C=C1C(=O)O[C@@H]2[C@H]1CC[C@H](C)C(CCC(=O)O)C2(C)O (stereo partly specified),–,inactive,inactive,23.9 µM (active),–,–
CC(=O)OCC(Cc1ccccc1)NC(=O)C(Cc1ccccc1)NC(=O)c1ccccc1 (stereo unspecified),-13%,inactive,inactive,–,–,–
C=C(C(=O)OC)C1C(O)CC2(C)C(O)CCC(=O)C2C1O (stereo unspecified),-15.3%,inactive,inactive,–,–,–
C/C=C(\C)C(=O)O[C@@H]1CC2[C@@H](CC=C3C[C@@H](O[C@H]4C[C@H](OC)[C@H](O[C@H]5C[C@H](OC)[C@H](O[C@@H]6O[C@H](C)[C@@H](O[C@H]7C[C@H](OC)[C@H](O[C@@H]8O[C@H](CO)[C@@H](O)[C@H](O)[C@H]8O)[C@@H](C)O7)[C@H](OC)[C@H]6O)[C@@H](C)O5)[C@@H](C)O4)CC[C@@]32C)[C@@]2(O)CC[C@H](C(C)=O)[C@@]12C (stereo partly specified),9.92%,–,–,–,12% [at 11.2 µM],11% [at 11.2 µM]

# From PubChem BioAssay (NCATS)
